# Data reported in the supplement of paper PMC10338343.
# ± gives the standard deviation.
# Tested on: EfPiwi piRISC loaded with L1MC piRNA (26 nt)
# Experiment: pre-steady-state target cleavage rate (min^-1); auxiliary factor: 500 nM Ephydatia muelleri Gtsf1; guide: L1MC piRNA 5'p-UAACUAAAUACUAUGCAAGCUGUAGG; MIWI and MILI are mouse PIWI proteins and EfPiwi is from a freshwater sponge; tags in brackets are library labels; higher = faster piRNA-guided slicing of the target
# Summary of the method: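 For Cleave-'n-Seq, a transcribed, DNA-blocked target RNA library […] met 1 nM active affinity-purified piRISC with one synthetic guide at 33 °C for 0–8 or 0–960 min in HEPES–potassium acetate buffer, with or without 500 nM GTSF1 partner protein. Uncleaved targets were sequenced and normalised to depth and weakly complementary targets, with three trials pooled and k3 capped at 0.0001 min^-1. A burst-and-steady-state fit supplied the pre-steady-state cleavage rate.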
row,Sequence,pre-steady-state target cleavage rate
1,UCCUGGAACAGCUUGCAUAGAAUUUAGUAA,0.00292 ± 0.002
2,UCCUGCAUCAGCUUGCAUAGUAUUUAGAAA,0.00393 ± 0.0017
3,UCCUGGAUCAGCUUGCAUAGUUAAUAGUUA,0.00344 ± 0.003
4,UCCUCCUACACCUUGCAUAGAAUUUAGUUA,0.0018 ± 0.0016
5,UCCUGGAUGUGCUUGCAUAGUAUUUAGUCUA,0.00336 ± 0.0024
6,UCCUGCUACAGCUUGCAUACUAUUUUGUUA,0.00432 ± 0.0019
7,UCCUGCUACAGCUUGCAUAGUAUUUUGAUA,0.00307 ± 0.0023
8,UCCUGGUACACCUUGCAUAGUAUUUAGAUA,0.00278 ± 0.0024
9,UCCUGCUACAGCUUGCAUAGUAUUAAGAUA,0.00501 ± 0.0016
10,UCCUCCUACAGCUUGCAAAGUAUUUUCAAA,0.00286 ± 0.0028
11,UCCUGCUACAGCAUGCAUACUAUUUAGUUA,0.00525 ± 0.0021
12,UCCUCCUACAGCUUGCAUAGUAUUUAGUGUA,0.00735 ± 0.0033
13,UCCUCCUACAGGAUGCAUAGUAUUUACAAA,0.0028 ± 0.0027
14,UCCUGCUACAGCUUGCAUAGUAUUUUCUUA,0.00359 ± 0.002
15,UCCUGGAUCAGCUUGGAUAGUAUUUAGAAA,0.00249 ± 0.0024
16,UCCUCCUACAGCUUGCAUAGUAUUUUCUUA,0.00493 ± 0.003
17,UCCUGGUACAGCUUGCAUAGUAAUUACAAA,0.00331 ± 0.0026
18,UCCUGGAUGAGCUUGCAUAGUAUUUAGCUUA,0.00409 ± 0.0018
19,UCCUGCUACACCUUGCAUAGUAUUUUCAAA,0.00244 ± 0.0022
20,UCCUGCUACAGCUUGCAAAGUAUUUAGAAA,0.00352 ± 0.002

row,Sequence,pre-steady-state target cleavage rate
1,UCCUCCAACAGCUUGCAUAGUAUUUAGAAA,0.00461 ± 0.0019
2,UCCUCCUUCAGCUUGCAUAGUAUUUAGAAA,0.00603 ± 0.0031
3,UCCUCGUACAGCUUGCAUAGUAUUUAGAUA,0.00437 ± 0.0019
4,UCCUGGAUCAGCUUGCCAUAGUAUUUAGUUA,0.00658 ± 0.0025
5,UCCUGGAUCAGCUUGCAUACUAUUUAGUAA,0.00398 ± 0.0023
6,UCCUCCAACAGCUUGCAUAGUAUUUUGUUA,0.00594 ± 0.0025
7,UCCUGCUACAGGUUGCAUAGUAUUUUCAAA,0.00243 ± 0.0019
8,UCCUCCUACAGCUUGCAGUAGUAUUUAGUUA,0.00539 ± 0.0033
9,UCCUGCUACAGCUUGCAUAGAAUUUAGUAA,0.00358 ± 0.0016
10,UCCUGGAUCAGCUUGCAUAGUAUAUAGAUA,0.00301 ± 0.0023
11,UCCUGGAACAGCUUGCAUUGUAUUUUGUUA,0.00509 ± 0.0026
12,UCCUGCUACAGCUUGCAUAGUAUUUACUAA,0.0025 ± 0.0024
13,UCCUGGAACAGCUUGCAUAGUAUUUCAGUUA,0.00308 ± 0.0026
14,UCCUGCUACAGCUUGCUAUAGUAUUUAGUUA,0.0075 ± 0.002
15,UCCUGCUACAGCUUCCAUAGUAUUUAGUAA,0.00255 ± 0.0016
16,UCCUGCUACAGCUUGCUUAGUAUUAAGUUA,0.00988 ± 0.0037
17,UCCUCCUACAGCAUGCAUAGUAUUUAGAUA,0.00452 ± 0.0019
18,UCCUCCUACAGCUUGCAUACUAUUUAGAUA,0.00315 ± 0.0027
19,UCCUGGUACUGCUUGCAUAGUAUUUAGAAA,0.00409 ± 0.0019
20,UCCUCCAACAGCUUGCAUAGUAUUUACUUA,0.00475 ± 0.0037
